# Literature values, collected in PubChem BioAssay AID977611.
# Counter-ions that a name gives are not always drawn. In all, about 3,900 compounds went through this assay and about 3,900 (100%) were called active. Cut-off not given; nearly all actives show Kd up to about 4200 µM. So high a share suggests a set chosen from earlier hits. Some of the results follow. Bridge positions count the residues as written; N and C are the ends. Where a SMILES comes first, the peptide text is derived from it. Non-standard residues stand in square brackets, D forms with d. Square brackets hold non-standard residues; d marks the D form. Residues, ends and D or L forms follow the SMILES beside them. Peptide text beside a SMILES is read from it. [ ]: non-standard residue; d: D form. * marks the point of attachment. Orn(CH(NH2)2) = NC(N)NCCC[C@H](N)C(=O)O; Tfa = O=C(C(F)(F)F)*
# Assay: PubChem AID 977611
# Conditions: PDB protein-ligand complexes, literature Kd
compound,measurement,setting,value
NC(=NCC[C@H](N)C(=O)O)NO,Kd,"protein: Arginase, PDB entry 4q3u",0.36 µM (active)
CC[C@H](C)[C@H](NC(=O)[C@H](CC(N)=O)NC(=O)[C@@H](N)Cc1ccccc1)C(=O)N[C@H](C(=O)NCC(=O)N[C@H](C(=O)N[C@H](C(=O)N[C@@H](Cc1ccc(O)cc1)C(=O)N1CCC[C@H]1C(=O)O)[C@@H](C)O)[C@@H](C)O)C(C)C (H-FNIVGTTYP-OH),Kd,"protein: Gephyrin GephE, PDB entry 4tk2",190 µM (active)
H-FNIVGTTYPC-OH,Kd,"protein: Gephyrin GephE, PDB entry 4u90",0.288 µM (active)
CC[C@H](C)[C@H](NC(=O)[C@@H](NC(=O)[C@H](Cc1ccc(O)cc1)NC(=O)[C@H](C)N)[C@@H](C)O)C(=O)N[C@@H](CS)C(=O)N[C@@H](C)C(=O)NCC(=O)N[C@H](C(=O)N[C@@H](CCC(N)=O)C(=O)N[C@H](C(=O)N[C@@H](CC(=O)O)C(=O)N1CCC[C@H]1C(=O)O)[C@@H](C)O)[C@@H](C)O (H-AYTICAGTQTDP-OH),Kd,"protein: Dynein light chain 1, cytoplasmic LC8, PDB entry 4qh7",1.14 µM (active)
CC[C@H](C)[C@H](NC(=O)[C@@H](NC(=O)[C@@H](NC(=O)[C@H](CCCCN)NC(=O)[C@H](CC(=O)O)NC(=O)[C@@H](N)C(C)C)C(C)C)C(C)C)C(=O)N[C@@H](CC(N)=O)C(=O)N1CCC[C@H]1C(=O)N[C@@H](Cc1ccc(O)cc1)C(=O)N[C@@H](Cc1ccccc1)C(=O)NCC(=O)O (H-VDKVVINPYFG-OH),Kd,"protein: Malcavernin CCM2 PTB domain, PDB entry 4wj7",13 µM (active)
CC[C@H](C)[C@H](NC(=O)[C@H](CO)NC(=O)[C@@H](N)Cc1ccccc1)C(=O)N[C@H](C(=O)NCC(=O)N[C@H](C(=O)N[C@@H](CC(C)C)C(=O)N[C@@H](Cc1ccc(O)cc1)C(=O)N1CCC[C@H]1C(=O)O)[C@@H](C)O)C(C)C (H-FSIVGTLYP-OH),Kd,"protein: Gephyrin GephE, PDB entry 4tk3",8 µM (active)
same,Kd,"protein: Gephyrin GephE, PDB entry 4tk4",8 µM (active)
CC[C@H](C)[C@H](NC(=O)[C@H](CC(N)=O)NC(=O)[C@@H](N)Cc1ccccc1)C(=O)N[C@H](C(=O)NCC(=O)N[C@H](C(=O)N[C@H](C(=O)N[C@@H](Cc1ccc(O)cc1)C(=O)N1CCC[C@H]1C(=O)N[C@H](C(=O)N[C@@H](CC(N)=O)C(=O)O)[C@@H](C)CC)[C@@H](C)O)[C@@H](C)O)C(C)C (H-FNIVGTTYPIN-OH),Kd,"protein: Gephyrin GephE, PDB entry 4tk1",190 µM (active)
NC(N)=NCCC[C@@H](C(=O)O)N1[C@H](O)CC[C@@H]1C(=O)O,Kd,"protein: Nopaline-binding periplasmic protein NocT WT, PDB entry 4pow",0.5 µM (active)
NC(N)=NCCC[C@@H](C(=O)O)N1[C@@H](C(=O)O)CC[C@@H]1O,Kd,"protein: Nopaline-binding periplasmic protein NocT-M117N, PDB entry 4pp0",39.9 µM (active)
C[N+](C)(C)CCO[P+](O)(O)O,Kd,"protein: Ficolin-2, PDB entry 4nyt",4100 µM (active)
CC(O)C1C(=O)[C@H]2[C@@H]3c4c[nH]c5cccc(c45)C[C@@H]3C(C)(C)N2C1=O (some centres not stated),Kd,"protein: Sarcoplasmic/endoplasmic reticulum calcium ATPase 1, PDB entry 2EAS",0.007 µM (active)
CC(=O)N[C@H]1[C@H](O[C@H]2[C@H](O)[C@@H](O)CN[C@@H]2CO)O[C@H](CO)[C@@H](O[C@@H]2O[C@H](CO)[C@@H](O)[C@H](O)[C@H]2NC(C)=O)[C@@H]1O,Kd,"protein: Lysozyme C, PDB entry 4hpi",14.2 µM (active)
CC(=O)N[C@H]1[C@H](O[C@H]2[C@H](O)[C@@H](O)CN[C@@H]2CO)O[C@H](CO)[C@@H](O[C@@H]2O[C@H](CO)[C@@H](O[C@@H]3O[C@H](CO)[C@@H](O)[C@H](O)[C@H]3NC(C)=O)[C@H](O)[C@H]2NC(C)=O)[C@@H]1O,Kd,"protein: Lysozyme C, PDB entry 4hp0",0.76 µM (active)
OC[C@H]1O[C@@H](O)[C@H](O)[C@@H](O)[C@@H]1S[C@@H]1O[C@@H](CO[P+](O)(O)O)[C@@H](O)[C@H](O)[C@H]1O,Kd,"protein: 6-phospho-beta-glucosidase, PDB entry 4ipn",409 µM (active)
CO[C@H]1O[C@H](CO)[C@@H](O)[C@H](O)[C@@H]1S[C@H]1O[C@H](CO)[C@@H](O)[C@H](O)[C@@H]1O,Kd,"protein: MANNOSYL-OLIGOSACCHARIDE 1,2-ALPHA-MANNOSIDASE, PDB entry 4ayp",0.755 µM (active)
O[C@@H]1[C@H](O)[C@@H](CO[P+](O)(O)O)O[C@@H]1O,Kd,"protein: Transcriptional regulator LsrR, PDB entry 4l5j",1000 µM (active)
same,Kd,"protein: Transcriptional regulator LsrR, PDB entry 4l51",995 µM (active)
O=C1OC[C@@H](O[C@@H]2OC[C@@H](O[C@@H]3OC[C@@H](O)[C@H](O)[C@H]3O)[C@H](O)[C@H]2O)[C@H](O)[C@H]1O,Kd,"protein: Selenomethionine XBP1, PDB entry 4g68",0.012 µM (active)
CC(C)[C@@H]1NC(=O)[C@H](Cc2c[nH]cn2)NC(=O)[C@H](Cc2ccc(O)cc2)NC(=O)[C@H]([C@@H](C)O)NC(=O)[C@H](Cc2c[nH]cn2)NC(=O)[C@H](Cc2ccc(O)cc2)NC(=O)CSC[C@@H](C(N)=O)NC(=O)[C@H](Cc2ccc(O)cc2)NC(=O)[C@H](Cc2ccc(O)cc2)NC(=O)[C@H](CC(N)=O)NC(=O)[C@H]([C@@H](C)O)NC(=O)[C@H](CCCN=C(N)N)NC(=O)[C@H](CCCN=C(N)N)NC(=O)[C@H](CCCCNC(=O)C(F)(F)F)NC1=O ({CH2CO}-YHTYHVK(Tfa)RRTNYYC-NH2; thioether N-14),Kd,"protein: NAD-dependent protein deacetylase sirtuin-2, SIRT2, PDB entry 4l3o",1 µM (active)
Cc1noc(C)c1-c1ccc(-c2[nH]c3cncc[n+]3c2NC(C)(C)C)cc1,Kd,"protein: Bromodomain-containing protein 4 BRD4, PDB entry 4wiv",0.55 µM (active)
CC(C)[C@H](N)C(=O)N[C@@H](CCC(=O)O)C(=O)N[C@@H](CCC(N)=O)C(=O)N[C@@H](Cc1cnc[nH]1)C(=O)N[C@@H](Cc1cnc[nH]1)C(=O)N[C@@H](CCCNC(N)N)C(=O)N[C@@H](CCCNC(N)N)C(=O)N[C@H](C(=O)N[C@@H](CC(=O)O)C(=O)N[C@@H](CC(N)=O)C(=O)N[C@@H](CC(=O)O)C(=O)O)[C@@H](C)O (H-VEQHH[Orn(CH(NH2)2)][Orn(CH(NH2)2)]TDND-OH),Kd,"protein: 13F6-1-2 Fab fragment heavy chain, PDB entry 2qhr",0.041 µM (active)
CC(=O)N[C@@H](CO)C(=O)N[C@@H](Cc1cnc[nH]1)C(=O)N[C@H](C(=O)N[C@@H](C)C(=O)N[C@H](C(=O)N[C@@H](CCC(=O)O)C(=O)N[C@@H](CC(N)=O)C(=O)N[C@@H](C)C(=O)N[C@@H](CC(C)C)C(=O)O)C(C)C)C(C)C,Kd,"protein: HLA class I histocompatibility antigen, B-39 alpha chain, PDB entry 4o2c",0.01 µM (active)
CC[C@H](C)[C@H](NC(=O)[C@H](CCC(=O)O)NC(=O)[C@H](Cc1cnc[nH]1)NC(=O)[C@@H](NC(=O)[C@@H](NC(=O)[C@H](CO)NC(C)=O)[C@@H](C)O)C(C)C)C(=O)N[C@@H](CC(C)C)C(=O)N[C@@H](CO)C(=O)N[C@@H](CCCCN)C(=O)N[C@@H](CC(C)C)C(=O)N[C@@H](CO)C(=O)O (Ac-STVHEILSKLS-OH),Kd,"protein: S100A10, PDB entry 1bt6",2 µM (active)
CC(=O)N[C@@H](Cc1ccccc1)C(=O)N[C@@H](Cc1cnc[nH]1)C(=O)N[C@H](C(=O)N[C@@H](C)C(N)=O)[C@@H](C)O (Ac-FHTA-NH2),Kd,"protein: DNA REPAIR AND RECOMBINATION PROTEIN RADA, PDB entry 4b3b",250 µM (active)
CC(C)[C@H](NC(=O)[C@H](CCC(=O)O)NC(=O)[C@H](C)NC(=O)[C@H](CCCNC(N)N)NC(=O)[C@H](C)N)C(=O)N[C@@H](Cc1cnc[nH]1)C(=O)O (H-A[Orn(CH(NH2)2)]AEVH-OH),Kd,"protein: WD repeat-containing protein 5, PDB entry 3emh",0.14 µM (active)
CC(=O)NCC(=O)N[C@@H](CO)C(=O)N[C@@H](C)C(=O)N[C@@H](CCCNC(N)N)C(=O)N[C@@H](C)C(=O)N[C@@H](CCC(=O)O)C(=O)N[C@H](C(=O)N[C@@H](Cc1cnc[nH]1)C(=O)N[C@@H](CC(C)C)C(=O)O)C(C)C (Ac-GSA[Orn(CH(NH2)2)]AEVHL-OH),Kd,"protein: WD repeat-containing protein 5, PDB entry 3eg6",1.7 µM (active)
H-SEAAASTAVVIA-OH,Kd,"protein: human antithrombin, PDB entry 1br8",18 µM (active)
CC[C@H](C)[C@H](NC(=O)[C@H](CCC(=O)O)NC(=O)[C@H](C)NC(=O)[C@H](CCC(N)=O)NC(=O)[C@H](CO)NC(=O)[C@H](CC(C)C)NC(=O)[C@@H](NC(=O)[C@@H](N)CO)[C@@H](C)CC)C(=O)N[C@@H](CC(=O)O)C(=O)N[C@@H](C)C(=O)N[C@@H](CC(C)C)C(=O)N[C@@H](CC(C)C)C(=O)N[C@@H](CC(N)=O)C(=O)O (H-SILSQAEIDALLN-OH),Kd,"protein: double mutant Chemotaxis protein cheYD13K Y106W, PDB entry 1u8t",55 µM (active)
CC[C@H](C)[C@H](NC(=O)[C@H](CC(C)C)NC(=O)[C@H](CCCCN)NC(=O)[C@H](CCC(N)=O)NC(=O)[C@@H](N)CCC(=O)O)C(=O)N[C@@H](CO)C(=O)N[C@@H](CCC(=O)O)C(=O)N[C@@H](CCC(=O)O)C(=O)N[C@@H](CC(=O)O)C(=O)N[C@@H](CC(C)C)C(=O)N[C@@H](CC(N)=O)C(=O)O (H-EQKLISEEDLN-OH),Kd,"protein: Monoclonal anti-c-myc antibody 9E10, PDB entry 2or9",0.5 µM (active)
Cn1c(CNc2ccc(C(=N)N)cc2)nc2cc(C(=O)N(CCC(=O)O)c3ccccn3)ccc21,Kd,"protein: humanized anti dabigatran Fab, PDB entry 4jn2",2.1e-06 µM (active)
CCC1=CNN2C(NCc3ccc[n+]([O-])c3)CC(N3CCCC[C@H]3CCO)NC12 (some centres not stated),Kd,"protein: Bromodomain testis-specific protein, PDB entry 4kcx",37 µM (active)
CCCCCCCC(=O)O[C@@H]1[C@@H](OC(=O)[C@@H](C)CC)[C@@H](C)[C@H]2[C@H]1[C@@](C)(OC(C)=O)C[C@H](O[C@@H](O)CCC)[C@@]1(O[C@H](O)CCC)[C@H]2O[C@@H](O)[C@@]1(C)O,Kd,"protein: SERCA1a, PDB entry 4j2t",0.011 µM (active)
CC[C@H](C)[C@H](NC(=O)[C@H](CCSC)NC(=O)CNC(=O)[C@H](CCCNC(N)N)NC(=O)[C@@H](N)CCC(N)=O)C(=O)O (H-Q[Orn(CH(NH2)2)]GMI-OH),Kd,"protein: Response regulator aspartate phosphatase F, PDB entry 4i9c",3.1 µM (active)
CSCC[C@H](NC(=O)[C@H](CC(C)C)NC(=O)[C@H](C)NC(=O)[C@@H](NC(=O)[C@H](CC(N)=O)NC(=O)[C@H](CO)NC(=O)CNC(=O)[C@H](CCCNC(N)N)NC(=O)[C@H](CCCNC(N)N)NC(=O)[C@H](CCC(=O)O)NC(=O)[C@H](CCC(N)=O)NC(=O)[C@H](CC(C)C)NC(=O)[C@@H](N)CCCNC(N)N)C(C)C)C(=O)N[C@@H](CC(C)C)C(=O)N[C@@H](CC(=O)O)C(=O)N[C@@H](CS)C(=O)O (H-[Orn(CH(NH2)2)]LQE[Orn(CH(NH2)2)][Orn(CH(NH2)2)]GSNVALMLDC-OH),Kd,"protein: Mitogen-activated protein kinase 1, PDB entry 2gph",5 µM (active)
CC[C@H](C)[C@H](NC(=O)[C@H](CC(=O)O)NC(=O)[C@H](CCC(=O)O)NC(=O)[C@H](CC(C)C)NC(=O)CNC(=O)[C@H](C)NC(=O)[C@H](C)N)C(=O)N[C@H](C(=O)N[C@@H](CCCNC(N)N)C(=O)N[C@@H](CCCCN)C(=O)N[C@@H](C)C(=O)N[C@@H](CC(C)C)C(=O)N[C@@H](CCSC)C(=O)NCC(=O)N[C@H](C=O)CO)[C@@H](C)CC (H-AAGLEDII[Orn(CH(NH2)2)]KALMGS-aldehyde),Kd,"protein: Glucocorticoid receptor, PDB entry 3h52",14 µM (active)
CC(C)C[C@H](NC(=O)CNC(=O)[C@H](CC(C)C)NC(=O)[C@@H](NC(=O)[C@H](CC(C)C)NC(=O)[C@H](CCC(N)=O)NC(=O)[C@@H](N)CCCNC(N)N)C(C)C)C(=O)O (HELM PEPTIDE1{[NC(N)NCCC[C@H](N)C(=O)[*:2]].Q.L.V.L.G.L}$$$$V2.0),Kd,"protein: DNA polymerase III, PDB entry 1ok7",1.2 µM (active)
